These results are taken from PubChem BioAssay (EPA / NIEHS).

Values joined by “and” are separate entries in the source; they are usually repeats but may differ in a detail not shown here. Equal entries are not always repeated. Where a structure was tested more than once in an assay, its records may differ in their call. Active and inactive are the calls of the source. How the source made its calls: active means hit-call score of the fitted dose curve at least 0.9, where 1 is the maximum; inactive means score below 0.9.

Read-out in the test: UDP glucuronosyltransferase (UGT1A6), UGT1A6 (gene 54578)
The experiment in a line: LTEA_HepaRG_UGT1A6: Life Technologies and Expression Analysis (LTEA) Assay for UDP glucuronosyltransferase (UGT1A6) using HepaRG (AID 2283539). To be noted: mRNA level, 48 h; actives raise or lower the signal. The method, then:
LTEA_HepaRG is a cell based, multiplexed-readout assay that uses HepaRG, a human liver cell line, with measurements taken at 48 hours after chemical dosing on a 96-well plate.LTEA_HepaRG_UGT1A6 is one of 102 assay component(s) measured in the LTEA HepaRG cell culture assay. It is a marker of NR mediated metabolism.Data from the assay component LTEA_HepaRG_UGT1A6 was analyzed into 1 endpoint. This assay endpoint, LTEA_HepaRG_UGT1A6, was analyzed with bidirectional fitting relative to DMSO as the negative control and baseline of activity. Using a type of inducible reporter, measures of mRNA induction for gain or loss-of-signal activity can be used to understand regulation of transcription factor activity. To generalize the intended target to other relatable targets, this assay endpoint is annotated to the transferase intended target family, where the subfamily is glucuronosyltransferase.
A total of 1060 chemcials from the ToxCast library were tested in eight-point concentration-response experiments. Cell culture and cytotoxicity assays were conducted at Thermo Fisher Scientific's Custom Services facility (Madison, WI). A single lot of human HepaRG cells (Thermo Fisher Scientific, Frederick, MD) was used for the cell culture experiments. 96-well format collagen type I coated plates of human HepaRG cells were prepared using established methods. Briefly, cryopreserved HepaRG cells were thawed, plated at a density of approximately 100,000 cells/well in HepaRG Thaw, Plate, and General Purpose media (HPRG770, Thermo Fisher Scientific), and incubated for 48 hours. 0.5% DMSO was selected as vehicle control to balance the requisite need of DMSO in HepaRG cultures to maintain differentiation (for example, baseline metabolism, proportions of hepatocytes vs. cholangiocytes), while enabling further hepatic receptor pathway activation (for example, PXR and CAR) in response to chemical exposure. 48 hours after plating, the culture medium was replaced with HepaRG Serum-Free Incudtion Media. Cells were exposed to each test chemical in duplicate and maintained in CO2 incubators for another 48 hours. Chemical plates were thawed to room temperature and 200x concentrations of treatment groups were prepared. 8-point conentration-reponse curves were made with the highest exposure at 100 uM, followed by half-log dilutions, all in 0.5% DMSO. Each test plate contained variouse controls, induction positive controls (1mM phenobarbital), cytotoxicity positive controls ([…] aflatoxin B1), vehicle controls (0.5% DMSO), and total lysis controls (0.5% DMSO). Cell morphology images were taken using an Essen IncuCyte FLR automated microscope, with six 96-well plates imaged in about 24 minutes. Images were captured and exported and JPEG files. Spent culture media was transfered to black-well plates for the LDH assay, and remaining media was sorted at -80 C for later use. Cells were treated with RLT buffer and frozen until shipped for gene expression analysis. Total RNA was isolated from the cell suspension in 75 uL of Buffer RLT (Qiagen, Germantown, MD 20874) by Quintiles/Expression Analysis (Durham, NC) using a custom isolation procedure. Total RNA from each plate well was transferred to a preamplification plate. Fluidigm's 96.96 Dynamic ArrayTM (Fluidigm, Amsterdam, the Netherlands) technology was used for gene expression analyses by quantitative reverse transcription polymerase chain reaction (qRT-PCR, performed by Quintiles/Expression Analysis, Durham, NC)89. Standard TaqManTM Assays (Applied Biosystems/ThermoFisher Scientific, Foster City, CA) were used to assess the expression of 93 genes selected based on their selectivity and sensitivity to important hepatic receptors known to be modulated by environmental chemicals; importance in human hepatocyte functionality; and hepatotoxicity. […]
The term AC50 denotes the midpoint of the concentration-response curve, whichever way the signal moves. On to `CCCN(CCOc1c(Cl)cc(Cl)cc1Cl)C(=O)n1ccnc1`, for which the AC50 is 72.5 µM (active).

As to `Oc1ccc(Cl)cc1Cc1ccccc1`, the outcome was inactive and the AC50 was 81.1 µM (active).

Regarding `O=C(O)C(F)(F)C(F)(F)C(F)(F)C(F)(F)C(F)(F)C(F)(F)C(F)(F)F`, the compound was classed as inactive.

With `O=[N+]([O-])c1c(Cl)c(Cl)c(Cl)c(Cl)c1Cl`, the outcome was inactive.

As to `O=[N+]([O-])/N=C1\NCCN1Cc1ccc(Cl)nc1`, the result was inactive.

With `O=S(=O)(O)C(F)(F)C(F)(F)C(F)(F)C(F)(F)C(F)(F)C(F)(F)C(F)(F)C(F)(F)F`, the AC50 was 89.2 µM (active) and 47 µM (active); the outcome was inactive.

`CNC(=O)Oc1ccccc1OC(C)C`: the compound was called inactive.

In the case of `Cc1[nH]c(=O)n(C(C)(C)C)c(=O)c1Cl`, the outcome was inactive.

For `CN1CSC(=S)N(C)C1`, the compound was called inactive.

As to `O=C(Nc1ccccc1)Nc1cnns1`, the half-maximal activity concentration (AC50) was 77.9 µM (active).

On to `CCCN(CCC)c1c([N+](=O)[O-])cc(C(F)(F)F)cc1[N+](=O)[O-]`, for which the compound was called inactive.

Consider `CC(C)OC(=O)Nc1cccc(Cl)c1`, for which the compound was called inactive.

For the compound `O=C(O)CCCOc1ccc(Cl)cc1Cl`, the outcome was inactive.

Turning to `COP(=S)(OC)Oc1ccc(SC)c(C)c1`, the compound was classed as inactive.

As for `O=C1c2ccccc2C(=O)N1SC(Cl)(Cl)Cl`, the compound was called inactive.

As for `CC1(C)C(C=C(Cl)Cl)C1C(=O)OC(C#N)c1ccc(F)c(Oc2ccccc2)c1` (stereo not given), the call was inactive.

Turning to `COP(=O)(OC)OC=C(Cl)Cl`, the compound was called inactive.

`C[C@H]1[C@H](c2ccc(Cl)cc2)SC(=O)N1C(=O)NC1CCCCC1`: the AC50 is 78.8 µM (active).

In the case of `O=S1OCC2C(CO1)C1(Cl)C(Cl)=C(Cl)C2(Cl)C1(Cl)Cl` (stereo not given), the result was inactive.

Consider `CC(C)(C)C(O)/C(=C\c1ccc(Cl)cc1Cl)n1cncn1` (stereo not given), for which the concentration at half-maximal activity (AC50) was 36.4 µM (active).

On to `CC(C)(C)C(O)C(Oc1ccc(Cl)cc1)n1cncn1` (stereo not given), for which the result was inactive and the AC50 was 0.381 µM (active).

`CNC(=O)/C=C(\C)OP(=O)(OC)OC`: the result was inactive.

Take `CC[C@H](C)[C@H]1O[C@]2(C=C[C@@H]1C)C[C@@H]1C[C@@H](C/C=C(\C)[C@@H](O[C@H]3C[C@H](OC)[C@@H](O[C@H]4C[C@H](OC)[C@@H](O)[C@H](C)O4)[C@H](C)O3)[C@@H](C)/C=C/C=C3\CO[C@@H]4[C@H](O)C(C)=C[C@@H](C(=O)O1)[C@]34O)O2` (tested in a mixture with another compound): the half-maximal activity concentration (AC50) is 18.6 µM (active).

Take `COc1nn(CSP(=S)(OC)OC)c(=O)s1`: the compound was classed as inactive.

For the compound `Oc1cc(Cl)ccc1Oc1ccc(Cl)cc1Cl`, the half-maximal activity concentration (AC50) was 51 µM (active) and the call was inactive.

In the case of `CC1(c2ccc(Oc3ccccc3)cc2)OC(=O)N(Nc2ccccc2)C1=O` (stereo not given), the concentration at half-maximal activity (AC50) was 50.2 µM (active).

For `CCOC1Oc2ccc(OS(C)(=O)=O)cc2C1(C)C` (stereo not given), the AC50 was 85.4 µM (active).

Regarding `CCN(CC)C(=O)SCc1ccc(Cl)cc1`, the call was inactive.

`COP(=S)(OC)Oc1ccc([N+](=O)[O-])cc1`: the compound was called inactive.

As for `CNC(=O)Oc1cccc(N=CN(C)C)c1`, the call was inactive.

Consider `ClC1C(Cl)C(Cl)C(Cl)C(Cl)C1Cl` (stereo not given), for which the call was inactive.

Consider `CNC(=O)CSP(=S)(OC)OC`, for which the compound was called inactive.

Consider `CCOCN(C(=O)CCl)c1c(C)cccc1CC`, for which the result was inactive.

For `O=C(NC(=O)c1c(F)cccc1F)Nc1ccc(OC(F)(F)C(F)OC(F)(F)F)c(Cl)c1` (stereo not given), the compound was classed as inactive.

On to `Clc1ccccc1-c1nnc(-c2ccccc2Cl)nn1`, for which the compound was classed as inactive.

For `CCC(C)Nc1c([N+](=O)[O-])cc(C(C)(C)C)cc1[N+](=O)[O-]` (stereo not given), the result was inactive.
